From PubChem BioAssay (Tox21) come the findings set out here.

Values without a mark were called inactive. Results filed as inconclusive are left out. Active and inactive are the calls of the source. Unless noted, calls come from the whole dose curve; as a rule, active = well fitted curve in the direction sought with a large enough effect in the repeat runs; inconclusive = weak or mixed curves; inactive = no such curve, though single readings can be large; an effect the other way counts as inactive or inconclusive.

For test [1], the target named is Estrogen receptor beta (Homo sapiens) (UniProt Q92731). Kind of test: qHTS assay to identify small molecule agonists of the estrogen receptor beta (ER-beta) signaling pathway (AID 1259377; active = well fitted activation curve with a large enough effect in the signal ratio in the repeat runs, not every such curve was filed as active; the % refers to the signal ratio). The procedure, abridged:
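qHTS in ER-beta-UAS-bla HEK293T cells: 6 hr settling, then 16 hr compound at 37C, then LiveBLAzer substrate 2 h at RT before fluorescence reading.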
A general note: Quantitative high-throughput screening tests each substance at several concentrations.

Test [2] shares this target. The test can be described thus: qHTS assay to identify small molecule antagonists of the estrogen receptor beta (ER-beta) signaling pathway (AID 1259378; active = well fitted inhibition curve with a large enough effect in the signal ratio in the repeat runs, not every such curve was filed as active; the % refers to the signal ratio). The procedure, abridged: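 ER-beta-UAS-bla HEK293T (GripTite) cells in 2% charcoal-stripped FBS medium were preincubated 6 hr at 37C, dosed with compound, then stimulated with 1 nM E2 (final) for 16 hr; beta-lactamase reporter read by B/G FRET fluorescence after 2 hr substrate loading.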

Test [3] can be described thus: qHTS assay to identify small molecule antagonists of the estrogen receptor beta (ER-beta) signaling pathway - cell viability counter screen (AID 1259382). Note: series mostly up to about 92 µM; nearly all actives have a fitted effect of over 55% in size. The procedure, abridged:
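Readout: luminescence, CellTiter-Glo, same wells as bla assay. System: ER-beta-UAS-bla GripTite HEK293T, 2% charcoal-stripped FBS. Exposure: compounds plus 1nM 17-beta-estradiol, 16 hr, 37C.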

For test [4], the target named is Estrogen receptor (Homo sapiens) (UniProt P03372). Kind of test: qHTS assay to identify small molecule agonists of the estrogen receptor alpha (ER-alpha) signaling pathway in the presence of an antagonist (AID 1259383; calls by dose curve; note: top concentration of the series differs between compounds; nearly all actives have a fitted effect of over 15% in size). The procedure, abridged:
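Quantitative HTS confirmation: compounds titrated at 15 concentrations onto estrogen-deprived VM7Luc4E2 cells carrying a four-ERE luciferase construct, with ICI-182,780 present at 10.0nM final. Signal is luminescence after 22hr exposure.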

The nature of test [5]: qHTS assay to identify small molecule agonists or antagonists of the thyroid stimulating hormone receptor (TSHR) signaling pathway - wild type cell line counter screen (AID 1259384; calls by dose curve). The procedure, abridged:
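Wild-type HEK293 cells were plated 18 h at 37 C/5% CO2, pin-dosed with compound plus Ro20-1724 medium, held 30 min at room temperature, then given cAMP-d2 and anti-cAMP-cryptate; fluorescence was read after 1 h. Fifteen concentrations, triplicate.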

Test [6] concerns the target Thyrotropin receptor (Homo sapiens) (UniProt P16473). The test can be described thus: qHTS assay to identify small molecule antagonists of the thyroid stimulating hormone receptor (TSHR) signaling pathway (AID 1259385; calls by dose curve; note: nearly all actives have a fitted effect of over 20% in size). The procedure, abridged: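 TSHR-HEK293 cells were plated and held 18 h at 37C/5% CO2, then given compound plus Ro20-1724 and stimulated with TSH at 1.5 ng/mL final. After 30 min at room temperature, cAMP was detected with cAMP-d2/anti-cAMP-cryptate (1 h) by fluorescence.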

A short description of test [7]: qHTS assay to identify small molecule agonists of the estrogen receptor alpha (ER-alpha) signaling pathway in the presence of an antagonist - cell viability counter screen (AID 1259386). For activity change, negative = cytotoxicity: series mostly up to about 92 µM.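 Note: cells exposed to compounds for 22 h at 37 °C before the viability read; nearly all actives have a fitted effect of over 30% in size.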 Note: potency is the fitted concentration of half-maximal effect. In a few lines: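 The test measures whether compounds kill ER-alpha reporter cells (VM7Luc4E2) under antagonist co-treatment (ICI-182,780, 10.0nM). Fluorescence from CellTiter-Fluor is read after a 22hr exposure.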

The target of test [8] is Progesterone receptor (Homo sapiens) (UniProt P06401). Kind of test: qHTS assay to identify small molecule agonists of the progesterone receptor (PR) signaling pathway (AID 1346784; calls by dose curve; note: nearly all actives have a fitted effect of over 30% in size). In a few lines:
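Fluorescence from LiveBLAzer B/G FRET substrate cleavage (2 hr, RT) reported PR activation in PR-UAS-bla HEK 293T cells treated 16 hr at 37C/5% CO2 with compounds; medium contained 2% charcoal-stripped FBS.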

A short description of test [9]: qHTS assay to identify small molecule antagonists of the progesterone receptor (PR) signaling pathway - cell viability counter screen (AID 1346798). Note: series mostly up to about 92 µM; nearly all actives have a fitted effect of over 50% in size. The procedure, abridged: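 CellTiter-Glo luminescence; PR-UAS-bla HEK293T, 3,000 cells/well; compound + R5020, 16 hr, 37C/5% CO2; 30 min RT before read.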
Test [10] is described as follows: qHTS assay to identify small molecule antagonists of the TGF-beta/Smad signaling pathway - cell viability counter screen (AID 1346824). Note: nearly all actives have a fitted effect of over 50% in size. In a few lines: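 SBE-bla HEK 293T cells were plated overnight at 37 C, then given compounds in DMSO plus TGF-beta1 (added as 0.25 ng/mL solution) for 5 hr. After the bla read, CellTiter-Glo was added to the same wells and luminescence read after 30 min at room temperature.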

The nature of test [11]: qHTS assay to identify small molecule agonists of the TGF-beta/Smad signaling pathway - cell viability counter screen (AID 1346829). Note: top concentration of the series differs between compounds; nearly all actives have a fitted effect of over 45% in size. In a few lines: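 Tox21 qHTS format: SBE-bla HEK 293T cells treated with DMSO-dissolved compounds for 5 hr; CellTiter-Glo luminescence after 30 min at room temperature.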
For test [12], the target named is Thyrotropin-releasing hormone receptor (Homo sapiens) (UniProt P34981). The test can be described thus: qHTS assay to identify small molecule antagonists of the thyrotropin-releasing hormone receptor (TRHR) signaling pathway (AID 1346877; active = well fitted inhibition curve with a large enough effect in the repeat runs, not every such curve was filed as active; note: series mostly up to about 51 µM). In a few lines: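 Overnight-plated (18 h, 37 °C) HEK293 cells expressing TRHR were dye-loaded 2 h, treated with compound, then stimulated with TRH at 1 nM final. Fluorescence intensity was captured every second for 3 min.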
Thyrotropin-releasing hormone receptor (Homo sapiens), sequence (P34981 whole entry, looked up): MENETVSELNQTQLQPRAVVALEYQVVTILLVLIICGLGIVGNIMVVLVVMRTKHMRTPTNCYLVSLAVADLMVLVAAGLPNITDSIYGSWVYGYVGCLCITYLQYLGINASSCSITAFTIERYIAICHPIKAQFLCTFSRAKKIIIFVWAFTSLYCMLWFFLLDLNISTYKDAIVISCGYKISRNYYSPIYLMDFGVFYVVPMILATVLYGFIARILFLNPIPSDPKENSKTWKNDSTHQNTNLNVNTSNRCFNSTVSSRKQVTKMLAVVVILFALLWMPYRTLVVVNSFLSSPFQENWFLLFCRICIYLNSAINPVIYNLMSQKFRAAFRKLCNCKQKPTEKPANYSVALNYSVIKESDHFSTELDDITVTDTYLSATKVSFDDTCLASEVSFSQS

Test [13] shares this target. The test can be described thus: qHTS assay to identify small molecule agonists of the thyrotropin-releasing hormone receptor (TRHR) signaling pathway (AID 1346891; calls by dose curve;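 note: HEK293 cells expressing TRHR with calcium dye readout; series mostly up to about 58 µM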). The procedure, abridged:
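Compounds were tested as agonists at 15 concentrations, in triplicate, on TRHR-Hek293 cells; calcium-sensitive dye fluorescence was recorded for 3 min following addition.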

The nature of test [14]: Human pregnane X receptor (PXR) small molecule agonists, qHTS cell viability counter screen (AID 1346977). Note: nearly all actives have a fitted effect of over 50% in size. Note: potency is the fitted concentration of half-maximal effect. The procedure, abridged: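 Viability counter screen: CellTiter-Fluor signal in PXR-Luc HepG2 cells, 24hr compound exposure, 37C, 5% CO2.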
Test [15] can be described thus: qHTS assay to identify small molecule agonists of the androgen receptor (AR) signaling pathway in the presence of an antagonist - cell viability counter screen (AID 1259379).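 For activity change, negative = cytotoxicity: MDA-kb2 human breast cancer cells carrying an MMTV luciferase reporter; series mostly up to about 92 µM.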 Note: nearly all actives have a fitted effect of over 25% in size. Note: potency is the fitted concentration of half-maximal effect. In a few lines: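 MDA-kb2 viability measured by CellTiter-Fluor fluorescence in the same wells as the luciferase signal; nilutamide 3.0uM final; 15-point compound titration; 16 hr at 37C.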

The nature of test [16]: qHTS assay to identify small molecule agonists of the estrogen receptor beta (ER-beta) signaling pathway - cell viability counter screen (AID 1259380). Note: nearly all actives have a fitted effect of over 30% in size. Note: potency is the fitted concentration of half-maximal effect. In a few lines:
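Measured: luminescence from CellTiter-Glo after 30 min at room temperature, added to wells already read for the LiveBLAzer FRET reporter (2 hr substrate); ER-beta-UAS-bla HEK293T cells had 16 hr compound treatment at 37C, 5% CO2.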

For test [17], the target named is Progesterone receptor (Homo sapiens) (UniProt P06401). Kind of test: qHTS assay to identify small molecule antagonists of the progesterone receptor (PR) signaling pathway (AID 1346795; active = well fitted inhibition curve with a large enough effect in the signal ratio in the repeat runs, not every such curve was filed as active; the % refers to the signal ratio; note: potency is the fitted concentration of half-maximal effect). The procedure, abridged:
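Fluorescence intensity measured 2 hr after adding beta-lactamase FRET substrate to PR-UAS-bla HEK293T cells that had been co-treated 16 hr with compound and 1 nM R5020 (final concentration) in 2% charcoal-stripped FBS.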

The nature of test [18]: qHTS assay to identify small molecule agonists of the progesterone receptor (PR) signaling pathway - cell viability counter screen (AID 1346799; calls by dose curve; note: nearly all actives have a fitted effect of over 45% in size). The procedure, abridged: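 In parallel with the beta-lactamase readout, cytotoxicity toward PR-UAS-bla HEK293T cells was measured by CellTiter-Glo luminescence following 16 hr compound incubation in 2% charcoal-stripped FBS medium.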

Test [19] can be described thus: qHTS assay to identify small molecule agonists of the TGF-beta/Smad signaling pathway (AID 1346859; active = well fitted activation curve with a large enough effect in the signal ratio in the repeat runs, not every such curve was filed as active; the % refers to the signal ratio; note: series mostly up to about 77 µM). In a few lines:
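After overnight seeding, SBE-bla HEK 293T cells are dosed with compounds in DMSO and kept 5 hr at 37 C, 5% CO2. LiveBLAzer-type FRET substrate is then applied for 2 hr at room temperature.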
% is set by controls: 0 for no effect and ±100 for the full control effect.

Thyrotropin receptor (Homo sapiens), sequence (P16473 whole entry, looked up): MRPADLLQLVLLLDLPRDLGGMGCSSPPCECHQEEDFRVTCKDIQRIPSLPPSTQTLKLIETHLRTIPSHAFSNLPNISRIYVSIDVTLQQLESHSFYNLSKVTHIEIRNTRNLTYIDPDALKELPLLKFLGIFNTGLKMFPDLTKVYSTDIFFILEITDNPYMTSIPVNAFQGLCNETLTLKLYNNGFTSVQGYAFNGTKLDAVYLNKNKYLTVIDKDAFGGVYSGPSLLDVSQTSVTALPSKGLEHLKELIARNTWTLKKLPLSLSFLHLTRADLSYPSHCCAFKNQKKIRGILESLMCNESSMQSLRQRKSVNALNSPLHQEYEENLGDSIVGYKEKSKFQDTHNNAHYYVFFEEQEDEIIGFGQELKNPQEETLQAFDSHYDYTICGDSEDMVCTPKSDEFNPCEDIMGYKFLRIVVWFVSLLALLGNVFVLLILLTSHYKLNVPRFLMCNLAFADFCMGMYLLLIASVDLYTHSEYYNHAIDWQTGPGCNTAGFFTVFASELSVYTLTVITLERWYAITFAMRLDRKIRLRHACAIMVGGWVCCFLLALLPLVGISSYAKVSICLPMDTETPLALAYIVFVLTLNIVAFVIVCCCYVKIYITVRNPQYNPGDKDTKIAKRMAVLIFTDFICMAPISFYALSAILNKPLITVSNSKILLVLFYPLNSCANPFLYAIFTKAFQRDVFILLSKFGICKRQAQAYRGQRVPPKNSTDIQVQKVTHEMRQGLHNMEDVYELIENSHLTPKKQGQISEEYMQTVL
Estrogen receptor (Homo sapiens), sequence (P03372 whole entry, looked up): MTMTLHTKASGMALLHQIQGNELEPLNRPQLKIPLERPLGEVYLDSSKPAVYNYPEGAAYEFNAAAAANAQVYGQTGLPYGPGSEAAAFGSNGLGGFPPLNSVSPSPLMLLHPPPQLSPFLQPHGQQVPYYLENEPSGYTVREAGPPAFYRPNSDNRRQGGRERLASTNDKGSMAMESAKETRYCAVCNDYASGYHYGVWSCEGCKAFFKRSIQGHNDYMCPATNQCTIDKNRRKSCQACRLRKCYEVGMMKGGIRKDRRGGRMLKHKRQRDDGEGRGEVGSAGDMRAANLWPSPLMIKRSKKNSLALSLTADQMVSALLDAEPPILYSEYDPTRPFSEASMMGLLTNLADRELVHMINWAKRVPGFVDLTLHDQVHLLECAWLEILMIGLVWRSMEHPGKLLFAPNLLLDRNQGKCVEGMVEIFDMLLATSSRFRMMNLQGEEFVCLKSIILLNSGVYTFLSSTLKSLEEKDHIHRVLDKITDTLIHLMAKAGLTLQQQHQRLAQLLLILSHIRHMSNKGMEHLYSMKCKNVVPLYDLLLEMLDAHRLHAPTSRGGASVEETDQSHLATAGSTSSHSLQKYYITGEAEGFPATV
Progesterone receptor (Homo sapiens), sequence (P06401 whole entry, looked up): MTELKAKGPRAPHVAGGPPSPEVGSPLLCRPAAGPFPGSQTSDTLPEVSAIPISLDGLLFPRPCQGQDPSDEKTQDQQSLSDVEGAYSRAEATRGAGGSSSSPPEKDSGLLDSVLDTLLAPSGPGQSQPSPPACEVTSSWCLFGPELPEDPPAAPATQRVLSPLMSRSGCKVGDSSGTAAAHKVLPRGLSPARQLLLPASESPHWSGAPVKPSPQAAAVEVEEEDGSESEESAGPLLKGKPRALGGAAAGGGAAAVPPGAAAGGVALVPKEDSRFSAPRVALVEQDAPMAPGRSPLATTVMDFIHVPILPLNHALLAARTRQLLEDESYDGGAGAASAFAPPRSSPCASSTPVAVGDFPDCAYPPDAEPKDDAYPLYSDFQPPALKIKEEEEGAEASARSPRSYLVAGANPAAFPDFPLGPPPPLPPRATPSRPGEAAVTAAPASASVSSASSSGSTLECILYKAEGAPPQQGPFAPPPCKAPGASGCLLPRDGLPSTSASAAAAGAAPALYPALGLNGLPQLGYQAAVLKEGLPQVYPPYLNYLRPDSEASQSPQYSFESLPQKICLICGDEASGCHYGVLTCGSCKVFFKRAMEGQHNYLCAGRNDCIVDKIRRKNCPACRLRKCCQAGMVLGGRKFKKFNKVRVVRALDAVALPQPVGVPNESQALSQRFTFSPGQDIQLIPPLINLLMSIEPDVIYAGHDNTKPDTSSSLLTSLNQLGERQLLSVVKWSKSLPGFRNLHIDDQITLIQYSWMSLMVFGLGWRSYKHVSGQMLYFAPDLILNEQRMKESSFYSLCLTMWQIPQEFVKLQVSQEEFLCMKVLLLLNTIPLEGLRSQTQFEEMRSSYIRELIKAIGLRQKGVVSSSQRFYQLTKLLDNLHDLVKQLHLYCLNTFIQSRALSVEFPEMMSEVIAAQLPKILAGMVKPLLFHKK
Estrogen receptor beta (Homo sapiens), sequence (Q92731 whole entry, looked up): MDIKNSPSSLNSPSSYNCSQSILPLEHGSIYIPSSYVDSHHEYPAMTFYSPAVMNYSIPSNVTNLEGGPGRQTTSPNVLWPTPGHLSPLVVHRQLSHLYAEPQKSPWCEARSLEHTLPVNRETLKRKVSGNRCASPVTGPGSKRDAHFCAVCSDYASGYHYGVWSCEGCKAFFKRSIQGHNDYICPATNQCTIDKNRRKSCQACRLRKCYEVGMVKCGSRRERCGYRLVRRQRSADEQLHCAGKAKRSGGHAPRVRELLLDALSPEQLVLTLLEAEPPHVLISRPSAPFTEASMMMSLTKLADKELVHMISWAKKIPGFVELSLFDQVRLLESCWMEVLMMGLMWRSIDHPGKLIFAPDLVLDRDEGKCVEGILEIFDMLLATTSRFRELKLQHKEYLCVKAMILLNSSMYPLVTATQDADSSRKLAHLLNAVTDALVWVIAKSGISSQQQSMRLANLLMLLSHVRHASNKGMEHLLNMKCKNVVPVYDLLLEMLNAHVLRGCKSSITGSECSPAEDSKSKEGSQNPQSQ

As to `CC(C)(C)CC(C)(C)c1ccc(Nc2ccc(C(C)(C)CC(C)(C)C)cc2)cc1`, the activation in test [1] is -0.0232% [at 8.39 µM]; in test [4] it was 1.18% [at 8.39 µM]; in test [8] it was -0.254% [at 8.39 µM]; in test [13], -0.0029% [at 5.23 µM]. In addition, the activity, negative = inhibition is -7.19% [at 8.39 µM] in test [2] and -2.04% [at 4.65 µM] in test [12]. Further, the activity change, negative = cytotoxicity was -9.43% [at 8.39 µM] in [3]; 1.15% [at 8.39 µM] in test [7]; -7.66% [at 8.39 µM] in [9]; 1.44% [at 6.97 µM] in test [11]; 1.07% [at 8.39 µM] in test [14]. Further, the cAMP activity change in test [5] is 6.94% [at 8.39 µM]. Also, the activity change, negative = inhibition in [6] was 1.31% [at 8.39 µM]. Besides, the viability change, negative = cytotoxic in test [10] was 15.5% [at 6.97 µM].

For `O=c1[nH]c(=O)n([C@H]2C[C@H](O)[C@@H](CO)O2)cc1F`, the Potency entry in test [1], in test [15], in [4], in test [6], in test [7] and in test [8] was “inactive” in each case. For the same molecule, the Potency result in test [17], in test [9], in test [18], in test [10], in test [11] and in test [12] was “inactive” in each case. Moreover, the Potency result in test [14] was “inactive”. For the same molecule, the Potency in [16] is 0.15 µM (active). Also, the outcome in [5] and in test [13] was inactive.

With `O=C(/C=C/c1ccc(O)c(O)c1)O[C@@H](C(=O)O)[C@@H](OC(=O)/C=C/c1ccc(O)c(O)c1)C(=O)O`, the Potency result in [1], in test [2], in [15], in test [3], in [8] and in test [17] was “inactive” each time. For the same molecule, the Potency result in [9], in [10], in test [11], in test [19] and in [12] was “inactive” throughout. Besides, in [13], the molecule was classed as inactive.

On to `Cc1cc(-c2ccc(N=Nc3cc(S(=O)(=O)O)c4ccccc4c3N)c(C)c2)ccc1N=Nc1cc(S(=O)(=O)O)c2ccccc2c1N`, for which the Potency entry in test [1], in test [2], in test [3], in test [4], in [6] and in test [8] was “inactive” in each case. Also, the Potency result in test [17], in [9], in test [10], in test [11] and in [12] was “inactive” throughout. Moreover, the Potency in test [15] was 3.88 µM (active); in test [7] it was 30.8 µM (active). Further, the call in test [5] and in test [13] was inactive.

In the case of `CC[N+](CC)(CC)CCOc1ccc(/C=C/c2ccccc2)cc1`, the Potency result in test [1], in test [3], in test [4], in test [6], in test [7] and in test [8] was “inactive” throughout. Further, the Potency result in [9], in test [10], in [11], in test [19], in test [12] and in [14] was “inactive” each time. For the same molecule, the Potency in [15] is 9.44 µM (active). The molecule was called inactive in [5] and in test [13].

Consider `CC(C)=CCC1=C(O)c2ccccc2C(=O)C1=O`, for which the Potency entry in test [1], in test [4], in [8], in test [10], in [11] and in [19] was “inactive” throughout. The Potency result in test [12] is “inactive”. Besides, the Potency in test [15] is 43 µM (active); in test [16] it was 1.53 µM (active); in [7], 43 µM (active); in [14] it was 60.8 µM (active). For the same molecule, the molecule was classed as inactive in test [13].

For the molecule `O=C1CCc2cc(OCCCCc3nnnn3C3CCCCC3)ccc2N1`, the Potency result in [1], in [15], in [3], in [4], in test [6] and in test [8] was “inactive” in each case. In addition, the Potency entry in test [10], in test [11] and in test [12] was “inactive” in each case. Further, the call in test [5] and in test [13] was inactive.

Turning to `C[Si](Cl)(c1ccccc1)c1ccccc1`, the Potency result in test [1], in [15], in test [16], in test [4], in test [6] and in test [7] was “inactive” throughout. The Potency entry in test [9], in test [10], in test [11], in test [19] and in test [14] was “inactive” each time. Moreover, the result in [5] was inactive. Further, the Potency in [17] was 29.9 µM (active).
